High-throughput results deposited in PubChem BioAssay by Johns Hopkins Ion Channel Center.
Rows were chosen to be rich in hits. Some 1.6% of all compounds tested hit in one or more screens of this group.
KCNQ2 enhance: potentiators of rat KCNQ2 potassium channel | B-score at 10 µM | AID 2239, 2010 | 310,000 tested, 0.54% active | Potassium voltage-gated channel subfamily KQT member 2 (Rattus norvegicus), O88943 | CHO-K1 KCNQ2, FluxOR thallium flux fluorescence; hits give high values;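 active means fluorescence ratio B-score at least 3 SD of library B-scores, with initial fluorescence B-score within 3 of them, cut at about 5.3 in these data; same plate scores as AID 2156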;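 further: B-score of peak minus minimum over baseline fluorescence ratio after K+ and Tl+ stimulus; positive B-score means potentiation of KCNQ2 with more thallium influx and brighter signal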
KCNQ2 inh: rat KCNQ2 potassium channel inhibitors, primary screen, cell-based, CHO-K1, FluxOR thallium flux, B-score | Potassium voltage-gated channel subfamily KQT member 2 (Rattus norvegicus), O88943 | 20 min; hits give low values | 310,000 tested, 1.1% active | AID 2156, 2009 | B-score at 10 µM;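 active means fluorescence ratio B-score at most minus 3 library SDs, with starting brightness B-score within 2 library SDs, cut at about -5.5 in these data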
* = called active by the depositor.

Screening O=[N+]([O-])c1cc2c(cc1C=Nc1ccccc1)OCO2 returned KCNQ2 inh inactive.
`O=[N+]([O-])c1ccc(Cl)c(/C=N/n2c(C3CCCCC3)n[nH]c2=S)c1` gave KCNQ2 inh inactive.
Screening OCc1ccc(-c2nn(Cc3ccccc3)c3ccccc23)o1 returned KCNQ2 inh inactive.
O=C(NCCCc1nc2ccccc2[nH]1)c1ccc(F)cc1 was read as KCNQ2 enhance 7.3* and KCNQ2 inh inactive.
Screening CC(C)CN(Cc1cc(=O)oc2cc(-c3ccccc3)c(O)cc12)CC(C)C returned KCNQ2 enhance -7.5 and KCNQ2 inh -7.5*.
Cc1ccccc1NC(=O)c1c(C)nc(SCC(=O)OCc2ccccc2)c(C#N)c1-c1ccc(F)cc1 was read as KCNQ2 enhance -7 and KCNQ2 inh -7*.
COc1ccc(C(CNC(=O)c2cccc(S(=O)(=O)NCc3ccccc3)c2)N(C)C)cc1 (configuration not stated) was read as KCNQ2 inh inactive.
For COc1ccc2oc(=N)c(C(=O)Nc3ccc(C)cc3)cc2c1 the results were KCNQ2 inh inactive.
For CCOc1ccc(C(=O)CCN2CCCCCC2)cc1 the results were KCNQ2 enhance -6.6 and KCNQ2 inh -6.6*.
Screening Cn1nc(-c2ccc(N3CCCCC3)c(NC(=O)c3ccco3)c2)c2ccccc2c1=O returned KCNQ2 enhance -5.6 and KCNQ2 inh -5.6*.
Screening COc1ccc(CNC(=O)c2cnccn2)cc1 returned KCNQ2 inh inactive.
`CC(C)(C)C(=O)Cn1c(=N)n(Cc2ccccc2)c2ccccc21` gave KCNQ2 enhance -6.2 and KCNQ2 inh -6.2*.
COc1ccc(S(=O)(=O)N2CCOCC2)cc1NC(=O)COc1ccccc1OC was read as KCNQ2 inh inactive.
Screening Cc1ccc(C)c(S(=O)(=O)C(C#N)c2nc3ccccc3nc2N2CCCC2)c1 (configuration not stated) returned KCNQ2 inh inactive.
O=C(N/N=C/c1ccccc1F)c1csc2c1CCCC2 was read as KCNQ2 enhance 0.49 and KCNQ2 inh inactive.
O=[N+]([O-])c1ccc(N2CCN(S(=O)(=O)c3ccccc3[N+](=O)[O-])CC2)cc1NCc1cccnc1 was read as KCNQ2 enhance 1.6 and KCNQ2 inh inactive.
For COCCN1C(=O)/C(=C/c2ccc(Oc3ccc([N+](=O)[O-])cn3)c(OC)c2)SC1=Nc1ccccc1 the results were KCNQ2 enhance -6.9 and KCNQ2 inh -6.9*.
CN1CCN(S(=O)(=O)c2ccc(NC(=O)c3cccc(F)c3)cc2)CC1 was read as KCNQ2 enhance 2 and KCNQ2 inh inactive.
`CN(C)/C=N/c1c(C#N)cnn1-c1nc2ccccc2s1` gave KCNQ2 enhance 0.69 and KCNQ2 inh inactive.
CCOC(=O)C1CCCN(c2c(N3CCC(N4CCCCC4)CC3)c(=O)c2=O)C1 (configuration not stated) was read as KCNQ2 enhance 0.33 and KCNQ2 inh inactive.
For Cc1ccc(C)c(S(=O)(=O)N2CCN(C(C)C(=O)Nc3ccccc3-c3ccccc3)CC2)c1 (configuration not stated) the results were KCNQ2 enhance -5.8 and KCNQ2 inh -5.8*.
O=C(O)CC1Oc2ccc(Cl)cc2NC1=O (configuration not stated) was read as KCNQ2 inh inactive.
CC(C)Cc1nc(SCC(=O)N2CCOCC2)c2c(=O)n(C)c(=O)n(C)c2n1 was read as KCNQ2 enhance 3.2 and KCNQ2 inh inactive.
For O=C(N/N=C/c1ccc(-c2ccc(Cl)c(C(=O)O)c2)o1)c1cc2c(ccc3ccccc32)o1 the results were KCNQ2 enhance 5.4* and KCNQ2 inh inactive.
For CCOc1cc2[nH]c(=O)n(CCCC(=O)NCc3ccc(OC)cc3)c(=O)c2cc1OCC the results were KCNQ2 enhance 1.2 and KCNQ2 inh inactive.
Screening CC(C)CC(NC(=O)OC(C)(C)C)C(=O)O (configuration not stated) returned KCNQ2 inh inactive.
Screening Cc1ccc(C)c(NS(=O)(=O)c2ccc(-c3cnc(C4CC4)o3)cc2)c1 returned KCNQ2 enhance -6.8 and KCNQ2 inh -6.8*.
For Cc1c(C(=O)N(C)Cc2cccc(F)c2)oc2c(Cl)cccc12 the results were KCNQ2 enhance -7.7 and KCNQ2 inh -7.7*.
Screening COc1ccc(CCC(C)NCc2ccccc2OC)cc1 (configuration not stated) returned KCNQ2 enhance 1 and KCNQ2 inh inactive.
`C#CCNC(=O)C1=C[C@@H](c2cn(C(C)=O)c3ccccc23)C[C@@H](OCc2ccc(CO)cc2)O1` gave KCNQ2 inh inactive.
`COc1ccccc1N1CCN(C(=O)c2cc3cc(C)ccc3[nH]2)CC1` gave KCNQ2 enhance 1.7 and KCNQ2 inh inactive.
For CCN1CCN(c2oc(COc3ccc(Cl)cc3)nc2C#N)CC1 the results were KCNQ2 inh inactive.
`CN(C)c1cc(Nc2ccc(O)cc2)c([N+](=O)[O-])c2nonc12` gave KCNQ2 inh inactive.
Screening CCCCC(=O)Nc1ccccc1C#N returned KCNQ2 enhance 0.5 and KCNQ2 inh inactive.
For CCN(CC)S(=O)(=O)c1cc(NC(=O)CN2C(=O)NC3(CCCc4ccccc43)C2=O)ccc1C (configuration not stated) the results were KCNQ2 enhance -5.8 and KCNQ2 inh -5.8*.
For COC(=O)c1cn(NC(=O)Cc2ccc(Cl)c(Cl)c2)c(=O)c2ccccc12 the results were KCNQ2 enhance 30* and KCNQ2 inh inactive.
`Cc1ccc(CC(=O)Nc2ccc(F)c([N+](=O)[O-])c2)cc1` gave KCNQ2 enhance 1.9 and KCNQ2 inh inactive.
Screening O=C(COC(=O)c1ccccc1SCC(=O)NC1CCS(=O)(=O)C1)NC1CCS(=O)(=O)C1 (configuration not stated) returned KCNQ2 enhance 0.52 and KCNQ2 inh inactive.
COc1cccc(C2C(=O)N(C3CCCCC3)CC(=O)N2Cc2ccc(F)cc2)c1 (configuration not stated) was read as KCNQ2 enhance -7 and KCNQ2 inh -7*.
Screening O=C(NCCCN1CCC(Cc2ccccc2)CC1)C1CC(=O)N(C2CCCC2)C1 (configuration not stated) returned KCNQ2 inh inactive.
For O=C(NCc1ccco1)Nc1ccc2snnc2c1 the results were KCNQ2 enhance 6.1* and KCNQ2 inh inactive.
`COc1cccc(N2CCN(C(=O)c3cccc(N4C(=O)NC5CC4(C)Oc4c(OC)cccc45)c3)CC2)c1` (configuration not stated) gave KCNQ2 enhance 1.1 and KCNQ2 inh inactive.
`c1ccc(CCc2nn3c(C4COc5ccccc5O4)nnc3s2)cc1` (configuration not stated) gave KCNQ2 enhance -6.1 and KCNQ2 inh -6.1*.
`CCCn1c2ccccc2c2cnn(CC(=O)N3CCOCC3)c(=O)c21` gave KCNQ2 enhance 3.1 and KCNQ2 inh inactive.
Screening Cc1ccccc1-c1nc(CN2CCCC(C(=O)NCc3cccnc3)C2)c(C)o1 (configuration not stated) returned KCNQ2 enhance 9* and KCNQ2 inh inactive.
O=C(Oc1ccc(C(=S)N2CCOCC2)cc1)c1ccccc1[N+](=O)[O-] was read as KCNQ2 inh inactive.
Screening CC(C)C1=CC2=CCC3C(C)(C(=O)O)CCCC3(C)C2CC1 (configuration not stated) (tested in a mixture with another compound) returned KCNQ2 enhance -5.8 and KCNQ2 inh -5.8*.
COc1ccc(C(=O)NN/C(C)=C/C(=O)C(F)(F)C(F)(F)C(F)(F)F)cc1 was read as KCNQ2 enhance 10* and KCNQ2 inh inactive.
Screening Cc1occc1C(=O)Nc1cc(=O)n(C)c(=O)n1C returned KCNQ2 enhance 0.03 and KCNQ2 inh inactive.
C/C(=N\Nc1nc2ccccc2[nH]1)c1ccc(Cl)s1 was read as KCNQ2 enhance 13* and KCNQ2 inh inactive.
Screening c1ccc(CC2CNc3ccccc3CN2)cc1 (configuration not stated) returned KCNQ2 inh inactive.
CCCCOc1ccc(C(=O)N/C(=C\c2cccc([N+](=O)[O-])c2)C(=O)OCCC)cc1 was read as KCNQ2 inh inactive.
`Clc1cccc(NCc2nnc(SCc3ccccc3Cl)o2)c1` gave KCNQ2 inh inactive.
